This is a sample that favours compounds with a hit; in the whole collection about 7.3% have one here.
SMN2 splice enh: qHTS Assay for Enhancers of SMN2 Splice Variant Expression | AID 1458, 2008 | Potency, µM (titrated, usually from 46.1 µM), for the others: at the highest dose activity change, positive = activation, actives largely listed as activators | HEK293 SMN2-luciferase splicing reporter, luminescence, 30-36 h | 2.8% of 210,000 active; also: % of control where 0% means no effect; nearly all actives have a fitted effect of over 55% in size
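HEK293 cells carry an SMN2 minigene-luciferase reporter in which exon 7 inclusion puts luciferase in frame. Cells were seeded at 2000 cells/well, attached for 10-12 hours, then exposed to compounds for 30-36 hours at 37C before ONE-Glo luminescence.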
FLuc modulator: qHTS profiling assay for firefly luciferase inhibitor/activator using purifed enzyme and Km concentrations of substrates (counterscreen for miR-21 project); Luciferin 4-monooxygenase (Photinus pyralis), P08659; Potency, µM (titrated, usually from 57.5 µM), inactives show top-dose activity change, negative = inhibition, most hits filed as inhibitors; AID 588342, 2011; purified FLuc, Km substrates, luminescence inhibition; 6.9% of 360,000 active;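 also: plate controls were vehicle for no effect and reference inhibitor for full effect; nearly all actives have a fitted effect of over 55% in size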
Target sequence (P08659 whole entry, looked up): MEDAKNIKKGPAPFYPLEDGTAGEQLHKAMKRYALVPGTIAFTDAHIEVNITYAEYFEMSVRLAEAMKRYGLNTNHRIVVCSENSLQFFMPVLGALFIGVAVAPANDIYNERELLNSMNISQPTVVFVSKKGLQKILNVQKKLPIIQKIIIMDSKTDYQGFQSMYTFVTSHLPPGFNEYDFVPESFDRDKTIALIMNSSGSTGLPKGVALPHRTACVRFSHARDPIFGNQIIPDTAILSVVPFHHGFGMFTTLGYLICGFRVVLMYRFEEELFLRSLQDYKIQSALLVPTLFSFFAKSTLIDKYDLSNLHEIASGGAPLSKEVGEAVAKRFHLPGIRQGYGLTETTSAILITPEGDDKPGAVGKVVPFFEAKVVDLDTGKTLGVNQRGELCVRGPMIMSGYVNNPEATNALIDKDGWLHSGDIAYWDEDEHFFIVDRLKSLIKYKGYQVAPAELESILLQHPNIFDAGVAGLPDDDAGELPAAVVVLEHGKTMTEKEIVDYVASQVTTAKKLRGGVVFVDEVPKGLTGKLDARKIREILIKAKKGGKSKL
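Biochemical qHTS of compounds, final roughly 60 µM downward over six points, against 10 nM purified firefly luciferase using Km concentrations of substrates (10 uM D-luciferin, 10 uM ATP) in Tris acetate pH 7.5 buffer; luminescence output.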
NPC1 promoter act: qHTS Assay for NPC1 Promoter Activators | Huh7 NPC1 promoter luciferase reporter, 24 h | Potency, µM (highest dose often 9.22 µM), without a hit: at the top dose activation, usual class: activators | 2.4% of 320,000 active | AID 485313, 2010; also: % of control where 0% means no effect; nearly all actives have a fitted effect of over 60% in size
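In 1536-well qHTS, Huh7 cells harboring an NPC1 promoter–luciferase construct received compound for 24 h; activation was quantified by luminescence following luciferase reagent addition.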
uPA generation: qHTS for Inhibitors of Cell Surface uPA Generation; Potency, µM (top dose mostly 38.3 µM), for the others: at the highest dose activity change, negative = inhibition, actives largely listed as inhibitors; 0.31% of 330,000 active; cell surface uPA generation assay, qHTS; active = well fitted inhibition curve with a large enough effect; inconclusive = small, poorly fitted or top-dose-only effect; inactive = no such curve, though single readings can be large or run the other way; tested in mouse RAW 264.7 cells; also: % is scaled to controls: 0 for no effect and ±100 for the full control effect; nearly all actives have a fitted effect of over 55% in size
Rab9 promoter act: qHTS Assay for Rab9 Promoter Activators; Huh7 Rab9 promoter-luciferase reporter, luminescence, 24 h; Potency, µM (series often up to 9.22 µM), for the others: at the top dose activation, negative = inhibition, most hits filed as activators; 2.8% of 320,000 active; also: % of control where 0% means no effect; nearly all actives have a fitted effect of over 60% in size
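Stable Rab9-luc Huh7, 1500 cells/well, 2 h settle; cmpd in DMSO, 24 h, 37 °C/5% CO2; luciferase reagent 10 min RT; luminescence.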
ELG1 genotoxic: qHTS screen for small molecules that induce genotoxicity in human embryonic kidney (HEK293T) cells expressing luciferase-tagged ELG1. HEK293T ELG1-luciferase reporter, luminescence, 16 h. 1.3% of 330,000 active. Potency, µM (series often up to 46 µM), without a hit: top-dose activity change, positive = activation, hits mostly activators; also: % of control where 0% means no effect; nearly all actives have a fitted effect of over 60% in size
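Genotoxic stress is detected as increased luminescence from luciferase-tagged ELG1 in HEK293T cells, measured with ONE-Glo after a 16 hr treatment at 37 °C.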
* = called active by the depositor; ? = inconclusive; · = no result given. Unless noted, calls follow the shape of the dose curve; as a rule, active = well fitted curve in the direction sought with a large enough effect; inconclusive = small, poorly fitted or top-dose-only effect, or another doubt; inactive = no such curve, though single readings can be large; an effect the other way counts as inactive or inconclusive. Potency is read from the fitted curve at half-maximal effect.

SMILES	SMN2 splice enh	FLuc modulator	NPC1 promoter act	uPA generation	Rab9 promoter act	ELG1 genotoxic
COc1ccc(CSc2nc3ncccc3[nH]2)cc1	·	19µM*	·	·	·	·
CSc1ncccc1C(=O)Nc1cc(C)ccn1	·	1.7%	5.1%	-5.5%	4.6%	4.6%
OCC[C@@H]1C[C@@H](O)[C@H](O)[C@@]2(CCCCO2)O1	·	·	·	14.8%	·	·
Cc1ccnc(NC(=O)Cc2ccc(-c3ccccc3)cc2)c1	·	10.7µM*	-4.4%	?	-36.8%	2.31µM*
CCOc1ccccc1CNC(=O)c1[nH]c2ccccc2c1Sc1ccccc1	·	-9.0%	·	·	·	·
Cc1noc(-c2ccc(N3CCCCC3)c([N+](=O)[O-])c2)n1	·	5.2%	·	·	·	·
O=C(CSc1ncn[nH]1)Nc1ccccc1-c1ccccc1	-5.2%	-3.8%	-7.3%	-1.3%	-0.1%	0.0%
CSc1nc(O)c(/C=C2\C=Nc3ccccc32)[nH]1	?	10.7µM*	20.8%	4.2%	?	?
O=C(O)c1ccc(COc2ccc3c(c2)CCC3)cc1	·	5.36µM*	?	1.5%	?	8.7%
CN1CCN(c2ccccc2NC(=O)c2ccc([N+](=O)[O-])o2)CC1	·	0.6%	-40.6%	4.47µM*	-27.7%	-21.9%
O=c1[nH]c2ccccc2cc1-c1nnn(-c2ccc(F)cc2)n1	·	1.9µM*	3.55µM*	-22.3%	2.51µM*	?
COc1ccc(/C=N/NC(=O)CCSc2nc3ccccc3s2)cc1OC	18.2%	21.3µM*	-2.3%	?	-5.7%	-0.9%
C=CCc1ccc(OCCCCOc2ccc(C(=O)O)cc2)c(OC)c1	18.1%	13.5µM*	-4.4%	2.3%	1.6%	0.2%
CSc1nc2ccc(NC(=O)c3cc4ccccc4o3)cc2s1	·	1.07µM*	1.58µM*	-6.5%	2.51µM*	?
NC(=O)CCn1c2ccccc2c2ccccc21	-1.7%	-3.4%	-0.8%	1.8%	-18.2%	-4.0%
Cc1nc2cccnc2n1-c1cccc(C(=O)NCc2cccc(Cl)c2)c1	·	-7.2%	·	·	·	·
Cn1c(N)c(C(=O)COC(=O)c2cc(C3CC3)nc3ccccc23)c(=O)n(C)c1=O	-8.4%	-0.7%	-1.1%	4.9%	0.9%	-1.6%
O=C(CCCn1c(=O)[nH]c2ccccc2c1=O)N1CCN(c2ccccc2)CC1	·	-0.2%	·	·	·	·
Fc1ccccc1Cn1c(-c2ccccc2)nc2ccccc21	39.7%	?	·	·	·	·
CCC1CCc2nc3sc(C(=O)Nc4ccc(C)cc4)c(N)c3cc2C1 (configuration not stated)	-11.0%	-2.4%	·	·	·	·
CC(C)N(C(=S)Nc1cc(S(=O)(=O)N2CCOCC2)ccc1Cl)c1ccccc1	3.6%	-2.0%	-1.5%	0.7%	0.1%	-1.1%
Cc1ccc(NC(=O)OCc2cccs2)cc1	·	5.36µM*	1.58µM*	·	1.12µM*	2.91µM*
COc1ccc(N2CC(NC(=O)C3CCCCC3)CC2=O)cc1 (configuration not stated)	·	0.5%	·	·	·	·
CCC(=O)N1CCN(c2ccc(NC(=O)c3ccc(Br)o3)cc2)CC1	12.7%	-12.8%	7.6%	?	1.3%	15.4%
CCC(C)OC(=O)/C(C#N)=C\c1ccc(-c2ccccc2Cl)o1 (configuration not stated)	3.7%	?	·	·	·	·
SMILES	SMN2 splice enh	FLuc modulator	NPC1 promoter act	uPA generation	Rab9 promoter act	ELG1 genotoxic
Cc1c(Cl)cccc1NC(=O)C(C)n1nnc2sc3c(c2c1=O)CCCC3 (configuration not stated)	9.1%	-1.9%	·	·	·	·
Cc1ccccc1C(=O)OCc1cc(=O)n2nc(C(C)C)sc2n1	·	16.9µM*	·	·	·	·
CCOC(=O)C1CCCN(C2=NC(=O)/C(=C/c3ccc(N(C)C)cc3)S2)C1 (configuration not stated)	·	12µM*	26.0%	-6.2%	5.4%	5.8%
CCOc1ccc(NC(=O)Nc2ccc3c(c2)nc(C)n3C)cc1	·	?	2.5%	-2.9%	12.7%	5.0%
Cc1ccc(NC(=O)Nn2cnnc2)cc1Cl	·	-2.6%	-1.4%	2.6%	1.1%	7.8%
Cc1ccc(S(=O)(=O)N2CCOCC2)cc1C(=O)NC(=S)N1CC(C)OC(C)C1 (configuration not stated)	·	0.2%	-2.3%	-2.4%	-3.5%	-0.8%
CCOc1ccc(N=CNc2ccc(OCC)cc2)cc1	·	?	11.6%	-0.4%	-4.7%	-0.5%
Cc1cc(-c2nnc(-c3cccc(C(F)(F)F)c3)o2)no1	·	16.9µM*	?	3.2%	?	15.2%
Cc1nn(-c2ccccc2)c(C)c1C(=O)Oc1ccccc1	·	16.9µM*	28.4%	8.5%	?	15.5%
CCOC(=O)c1ccc(N/C=C/C(=O)c2ccco2)cc1	14.1µM*	1.35µM*	1.58µM*	?	1.26µM*	0.731µM*
CC(C)(C)OC(=O)N1CCC(c2c(C(=O)NCc3ccccc3)cnn2-c2ccc(F)cc2)CC1	·	-1.3%	·	·	·	·
CCOc1ccc2nc(NC(=O)c3cnccn3)sc2c1	·	1.51µM*	0.794µM*	1.9%	0.251µM*	?
COC(=O)c1sc(-c2ccc(Cl)cc2)cc1NC(=O)/C=C/C(=O)O	·	9.53µM*	-0.1%	-10.9%	-5.7%	1.8%
CC(C)Oc1ccc(C(=O)Nc2nnc(SCC(=O)N3CCOCC3)s2)cc1	1.41µM*	0.0601µM*	?	-14.0%	0.398µM*	?
COc1ccccc1NC(=O)c1ccc2c(Cl)c3c(nc2c1)CCCC3	0.9%	7.57µM*	·	·	·	·
Cc1nc(SCC(=O)O)c2oc3ccccc3c2n1	2.0%	?	1.0%	-1.7%	4.0%	-2.9%
Clc1ccc(OCCSc2ncccn2)c(Br)c1	12.6µM*	2.13µM*	1.41µM*	-3.8%	0.708µM*	2.06µM*
CC(C)CC(CC(C)C)=NNC(=O)c1ccc2c(c1)OCO2	3.7%	-0.8%	-1.6%	2.9%	2.9%	-8.8%
